Laboratory results: PubChem BioAssay (NCI)
Compounds without any hit were thinned out: in the full panel of roughly 83,000, 20% have a hit.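 Compound tested at a single concentration for 48 hours in 96-well plates; a percent growth value below 10 was scored as active.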 The source made the active and inactive calls.

These molecules were tested on HOP-92 NSCLC (assay: NCI-60 one-dose screen, 48 h (100 = growth as untreated, 0 = no growth, -100 = all killed)). Conditions: 10 µM.
Procedure: Growth inhibition of the HOP-92 human Non-Small Cell Lung tumor cell line is measured as a screen for anti-cancer activity. Cells are grown in 96 well plates and exposed to the test compound for 48 hours. Compounds are tested at a single concentration, which is 10^-5 M for most compounds. The reported endpoint is percent growth (GI% or GIPRCNT), where numbers from 0 - 100% represent growth inhibition, and numbers from -100% - 0 represent cell death. For example, a value of 40 represents 60% growth inhibition. A value of 0 means no net growth occurred over the course of the experiment. A value of -40 indicates 40% of cells at the beginning of the experiment died by the end of the experiment. A value of -100 means all cells are dead at the end of the experiment.
NCI-60 Human Tumor Cell Lines Screen was performed using the standard one-dose NCI protocol, which is described in more detail at https://dtp.cancer.gov/discovery_development/nci-60/default.htm.
Compounds with GIPRCNT values below 10 were considered active. Activity score was based on GIPRCNT using the following formula: […]
Score is 0 for GIPRCNT values of 100 or above, 50 for GIPRCNT values of 0, and 100 for GIPRCNT values of -100.

SMILES | growth
O=[N+]([O-])c1ccc(N=Nc2ccccc2)cc1 | 94% (inactive)
Cc1ccc(C)n1-c1ccsc1C(=O)NNC(=O)CCl | 97.4% (inactive)
Cn1cnc2nc(Cl)nc(Cl)c21 | 31.3% (inactive)
CC(=O)OCC1CCCO1 (stereo not given) | 97.4% (inactive)
COc1cc(/C=C/C(=O)c2ccccc2)cc(OC)c1OC | 76% (inactive)
C=CCNc1nnc(C)s1 | 83% (inactive)
O=[N+]([O-])c1ccc(-c2noc(-c3cccs3)n2)cc1 | 91.8% (inactive)
CC(C)OC(C(=O)O)c1ccccc1 (stereo not given) | 81.3% (inactive)
CN(C)c1ccc(C(c2ccc(O)cc2)c2ccc(N(C)C)cc2)cc1 | 90.9% (inactive)
O=C(O)c1ccc(S(=O)(=O)O)cc1 | 76.3% (inactive)
CC1(C)S(=O)(=O)OCCOS1(=O)=O | 83.8% (inactive)
COc1cc2c(cc1OC)[C@H](C(=O)O)[C@@H](c1ccc(OC(C)C)c(OC)c1)N(C)C2=O | 83.3% (inactive)
N#CC(=Nc1cccc(F)c1)C1=C(O)c2ccccc2C1=O | 63.8% (inactive)
CCCCCCCCOC(=O)c1ccccn1 | 107% (inactive)
FC(F)(F)c1ccc2c(c1)N(CCCN1CCN(C3CC3)CC1)c1ccccc1S2 | 51.1% (inactive)
CC(=O)Nc1c(C)cc(C)cc1C | 69% (inactive)
CO[C@H]1C[C@@H]2CC[C@@H](C)[C@@](O)(O2)C(=O)C(=O)N2CCCC[C@H]2C(=O)O[C@H]([C@H](C)C[C@@H]2CC[C@@H](O)[C@H](OC)C2)CC(=O)[C@H](C)C=C(C)[C@@H](O)[C@@H](OC)C(=O)[C@H](C)C[C@H](C)/C=C/C=C/C=C1C | 30.7% (inactive)
CC(C)CCCC(=O)O | 73.9% (inactive)
NC(=O)c1ccc(N=C(N)N=C(N)N)cc1 | 83.2% (inactive)
O=C(OCC(O)C1OC(c2ccccc2)OC(COC(=O)c2ccccc2)C1O)c1ccccc1 (stereo not given) | 89.8% (inactive)

SMILES | growth
O=C(Nc1ccccc1C(=O)NCC1CC1)c1cccs1 | 71.6% (inactive)
O=C(Nc1ccccc1)OCCc1ccccc1 | 82.5% (inactive)
O=C(c1ccc(Cl)cc1)c1ccccc1Cl | 78.2% (inactive)
O=C(O)CCC(NC(=O)OCc1ccccc1)C(=O)O (stereo not given) | 95.9% (inactive)
COc1ccccc1NC(=O)C1=C(C)NC(C)=C(C(=O)Nc2ccccc2OC)C1c1cccc([N+](=O)[O-])c1 | 56.8% (inactive)
CCOC(=O)/C(C#N)=C/c1cccc(C)c1 | 83.8% (inactive)
c1ccc(/C(=N\N=C(/c2ccccc2)c2cccs2)c2cccs2)cc1 | 92% (inactive)
c1ccc2c(c1)Sc1ccccc1S2 | 81.8% (inactive)
CCOC(=O)c1ccc(NC(=S)P(=O)(c2ccccc2)c2ccccc2)cc1 | 78.1% (inactive)
CCNc1nc2c(cnn2C)c(=O)[nH]1 | 99.8% (inactive)
Cc1cc(C(O)(c2ccc(Nc3ccccc3)cc2)c2ccc(Nc3ccc(S(=O)(=O)O)cc3)cc2)ccc1N (stereo not given) | -23.8% (active)
CCN(CC)C(=O)/C=C(/C)c1ccccc1 | 80.2% (inactive)
COC(=O)CCCCC1=CCC2C(=O)C=C(O)C2C1 (stereo not given) | 85.2% (inactive)
CCCCNC1(C#N)CCN(Cc2ccccc2)CC1 | 90.4% (inactive)
CCCC(=O)Nc1ccc2c(c1)CN1C(=O)c3ccccc3C1=N2 | 95.3% (inactive)
CCCCOC(=O)c1ccc(C(C)C)cc1 | 88.2% (inactive)
O=[N+]([O-])c1ccc(Sc2ccncn2)c([N+](=O)[O-])c1 | 103% (inactive)
COc1cc(C2c3cc4c(cc3C3OC(=O)C2C3CO)OCO4)cc(OC)c1OC (stereo not given) | 45.7% (inactive)
O=C(CS)Nc1ccc2ccccc2c1 | 101% (inactive)
OC1CCCc2ccccc21 (stereo not given) | 112% (inactive)
